# PubChem BioAssay AID588675 (Johns Hopkins Ion Channel Center, 2011)
# In all, about 310,000 compounds went through this assay and about 1,900 (0.61%) were called active. The sample holds actives, similar compounds and a random draw of the others, so the mix is not that of the screen.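 The calls were made as follows: active = plate-corrected calcium response at least 3 library SD above typical, normal starting fluorescence, not activating the receptor alone; inactive = the rest.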
# Biological target: Mas-related G-protein coupled receptor member X1 (Homo sapiens) (UniProt Q96LB2)
# Sequence (Q96LB2 whole entry, looked up): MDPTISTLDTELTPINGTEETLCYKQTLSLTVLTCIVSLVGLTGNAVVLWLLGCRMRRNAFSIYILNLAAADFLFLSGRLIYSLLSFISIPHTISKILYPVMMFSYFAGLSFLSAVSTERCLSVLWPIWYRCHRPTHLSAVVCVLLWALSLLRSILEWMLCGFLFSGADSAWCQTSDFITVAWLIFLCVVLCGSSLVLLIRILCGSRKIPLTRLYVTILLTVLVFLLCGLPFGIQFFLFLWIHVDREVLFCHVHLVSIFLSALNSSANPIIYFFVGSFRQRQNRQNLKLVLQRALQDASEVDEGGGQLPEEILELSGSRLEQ
# Test: positive allosteric modulators of MrgX1, primary screen, HEK293 cells, Fluo-4 calcium flux (AID 588675);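 also: compound read alongside a low EC10 to EC30 dose of BAM8-22 agonist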;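 as to B-score: peak minus trough fluorescence over baseline measured at the second addition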
# Conditions: MrgX1-HEK293, Fluo-4 calcium flux, FDSS, at 10 µM; active compounds read high
row,SMILES,B-score
1,CCCCCCSc1ccc([C@@H]2[C@@H]3C(=O)N(CC)C(=O)[C@@H]3[C@]3(C(=O)OC)CCCCN23)cc1OC,inactive
2,C/C(=N\NS(=O)(=O)c1cccc([N+](=O)[O-])c1)c1cc2ccccc2o1,8.87 (active)
3,Oc1ccc(C2Nc3cccc4cccc(c34)N2)cc1,inactive
4,CCOC(=O)c1ccc(-c2ccc(C(=O)Nc3cccnc3)o2)cc1,inactive
5,CC(C)C(=O)NCC(c1cccs1)S(=O)(=O)c1ccc(F)cc1 (stereo not given),inactive
6,COC(=O)c1ccc(NC(=O)C(C)N2C(=O)c3ccccc3C2=O)cc1 (stereo not given),inactive
7,COc1ccccc1C(=O)NC(=S)NC12CC3CC(CC(C3)C1)C2,inactive
8,COc1ccc(-c2cn[nH]c2-c2ccc(OC)cc2)cc1,inactive
9,O=C(Nc1ccccc1N1CCOCC1)c1csc2c1CCCC2,12 (active)
10,CN1CC(c2ccccc2)C2(COc3ccccc3C2=O)C12C(=O)Nc1ccccc12 (stereo not given),inactive
11,CCCCNS(=O)(=O)c1ccc(S(=O)(=O)n2cnc3ccccc32)cc1,inactive
12,O=C(Nc1nc2c(F)cc(F)cc2s1)C1COc2ccccc2O1 (stereo not given),9.52 (active)
13,Cc1ccc2c(c1)c1ncnc(N3CCc4ccccc4C3)c1n2C,8.06 (active)
14,CC[C@@H](C)[C@@H](C(=O)N1CCN(C(=O)OC(C)(C)C)CC1)n1cc(CCC(=O)O)nn1,inactive
15,CCn1cc(C(=O)NC2CCCCCC2)c(=O)c2cc(S(=O)(=O)N3CCCCC3)ccc21,inactive
16,COc1cccc(OC)c1C(=O)Nc1sc2c(c1C(N)=O)CCCC2,inactive
17,Brc1ccccc1C1Nc2cccc3cccc(c23)N1,11.9 (active)
18,CC(C(=O)N=Nc1c(O)n(C)c2ccc(Br)cc12)n1cnc2ccccc2c1=O (stereo not given),inactive
19,CC(N=Cc1nc(-c2ccccc2)oc1O)c1ccccc1 (stereo not given),inactive
20,Cc1ccc(NC(=O)c2cc3ccccc3o2)cc1,inactive
21,CCC(C)c1ccc(O)c(/C=N/O)c1 (stereo not given),6.88 (active)
22,COc1ccc(Nc2nc(=O)[nH]nc2C)cc1,inactive
23,CC1(C)CC(=O)c2cnc3nc4ccccc4n3c2C1,inactive
24,Fc1cccc(Cl)c1COc1ccc(-c2nnco2)cc1,13.2 (active)
25,COc1ccc(CCNC(=S)NC(=O)/C=C/c2ccc(C)cc2)cc1OC,inactive
26,COc1ccc(CCNS(=O)(=O)c2cccc([N+](=O)[O-])c2)cc1,inactive
27,Cc1ccc(SCC(=O)c2cc(C)c(OC(=S)N(C)C)c(C)c2)cc1,inactive
28,Cc1ccc2c(c1)c1ncn(CCC3=CCCCC3)c(=O)c1n2C,inactive
29,S=C(NCCc1ccccc1)NCC1CCCO1 (stereo not given),inactive
30,O=C(c1ccccc1)C(Cn1cncn1)C(Sc1ccccc1)c1ccccc1 (stereo not given),inactive
